For the first test, the target named is T1, ERF (Homo sapiens, UniProt P50548 1-548).
T1 sequence: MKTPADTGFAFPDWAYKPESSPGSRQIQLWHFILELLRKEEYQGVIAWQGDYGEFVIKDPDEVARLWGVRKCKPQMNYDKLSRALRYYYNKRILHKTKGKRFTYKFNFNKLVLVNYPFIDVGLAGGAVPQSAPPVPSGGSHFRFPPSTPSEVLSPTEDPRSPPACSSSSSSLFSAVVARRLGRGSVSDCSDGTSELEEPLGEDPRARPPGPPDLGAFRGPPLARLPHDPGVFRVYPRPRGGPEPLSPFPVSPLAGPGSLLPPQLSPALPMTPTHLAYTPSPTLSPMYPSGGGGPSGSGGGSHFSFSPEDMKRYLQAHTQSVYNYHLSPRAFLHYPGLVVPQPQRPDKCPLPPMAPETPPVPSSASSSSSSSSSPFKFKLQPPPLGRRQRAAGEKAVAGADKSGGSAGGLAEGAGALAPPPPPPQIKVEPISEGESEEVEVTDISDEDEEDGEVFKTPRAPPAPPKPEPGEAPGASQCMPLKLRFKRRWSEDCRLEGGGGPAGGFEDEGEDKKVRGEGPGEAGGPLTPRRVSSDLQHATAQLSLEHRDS
As to the kind of experiment: DAPPL (digital affinity profiling via proximity ligation, sequencing); 10 mM Tris-HCl pH 7.5, 50 mM NaCl, 1 mM DTT, 4% glycerol, room temperature, 30 min; GST-TFs on glutathione beads, 16-mer random dsDNA library, 0.1% formaldehyde crosslink after washing; high values mean tight binding. The settings on record: protein: recombinant; tags: N-terminal GST; dsDNA, one strand shown. Put shortly: (§1)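 Yeast served to express human transcription factors as GST fusions, which were then captured on glutathione beads and labelled with DNA barcodes. Pooled with a tag-only sample, they were incubated with 200 nmole of a 16-mer random double-stranded DNA library for 30 min at room temperature in Tris/NaCl/DTT/glycerol buffer, washed, crosslinked with 0.1% formaldehyde, ligated by proximity, amplified by PCR and sequenced. Dividing each hexamer's read frequency for a factor by its frequency for the tag-only sample gives the binding signal.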
With ACACAG, the binding signal is 1.04 fold enrichment (6-mer frequency, TF over GST control).

As for CAACGG, the binding signal is 1.08 fold enrichment (6-mer frequency, TF over GST control).

As to CAGTAT, the binding signal was 1.1 fold enrichment (6-mer frequency, TF over GST control).

In the case of AGGTAA, the binding signal is 1.06 fold enrichment (6-mer frequency, TF over GST control).

For a further test, the target named is T2, ETV3L (Homo sapiens, UniProt Q6ZN32 1-361).
T2 sequence: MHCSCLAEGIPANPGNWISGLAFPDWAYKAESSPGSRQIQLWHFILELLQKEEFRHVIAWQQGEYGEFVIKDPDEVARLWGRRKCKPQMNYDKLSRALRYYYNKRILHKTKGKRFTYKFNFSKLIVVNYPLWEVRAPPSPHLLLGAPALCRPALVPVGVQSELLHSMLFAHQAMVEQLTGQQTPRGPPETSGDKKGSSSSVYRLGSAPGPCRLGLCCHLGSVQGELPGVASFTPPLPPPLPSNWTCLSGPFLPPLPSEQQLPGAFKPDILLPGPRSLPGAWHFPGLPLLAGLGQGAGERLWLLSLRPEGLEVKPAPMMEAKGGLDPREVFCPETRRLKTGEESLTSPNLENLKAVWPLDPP
The description is as above. The settings on record: protein: recombinant; tags: N-terminal GST; dsDNA, one strand shown. A digest of the protocol: as §1
With ACACAG, the binding signal is 1.05 fold enrichment (6-mer frequency, TF over GST control).

For the sequence ACGCGT, the binding signal is 1.02 fold enrichment (6-mer frequency, TF over GST control).

Regarding CAGTAT, the binding signal is 1.02 fold enrichment (6-mer frequency, TF over GST control).

For GGCCTG, the binding signal was 1.04 fold enrichment (6-mer frequency, TF over GST control).

As to TCTGAG, the binding signal was 1.01 fold enrichment (6-mer frequency, TF over GST control).

Regarding AGATGT, the binding signal is 1 fold enrichment (6-mer frequency, TF over GST control).

Consider GTTGCC, for which the binding signal is 1.03 fold enrichment (6-mer frequency, TF over GST control).

Consider GTTGTG, for which the binding signal is 1.02 fold enrichment (6-mer frequency, TF over GST control).

For the sequence GCGCAC, the binding signal is 1.03 fold enrichment (6-mer frequency, TF over GST control).

Take CCACCA: the binding signal was 1.04 fold enrichment (6-mer frequency, TF over GST control).

As to GTCATT, the binding signal is 1.01 fold enrichment (6-mer frequency, TF over GST control).

GCGTTA: the binding signal is 1.04 fold enrichment (6-mer frequency, TF over GST control).

The next test deals with T3, ETS2 (Homo sapiens, UniProt P15036 1-469).
T3 sequence: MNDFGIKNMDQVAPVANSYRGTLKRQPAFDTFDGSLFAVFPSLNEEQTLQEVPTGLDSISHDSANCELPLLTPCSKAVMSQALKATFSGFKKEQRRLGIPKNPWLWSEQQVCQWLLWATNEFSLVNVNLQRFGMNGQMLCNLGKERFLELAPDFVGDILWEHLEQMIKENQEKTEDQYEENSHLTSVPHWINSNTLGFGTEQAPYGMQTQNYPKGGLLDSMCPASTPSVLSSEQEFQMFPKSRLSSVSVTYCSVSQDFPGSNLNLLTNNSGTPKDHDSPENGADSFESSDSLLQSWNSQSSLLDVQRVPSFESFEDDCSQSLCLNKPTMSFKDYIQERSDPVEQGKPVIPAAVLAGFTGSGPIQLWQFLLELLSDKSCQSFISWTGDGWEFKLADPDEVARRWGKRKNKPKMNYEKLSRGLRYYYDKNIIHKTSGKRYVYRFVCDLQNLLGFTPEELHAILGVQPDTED
The description is as above. The settings on record: protein: recombinant; tags: N-terminal GST; dsDNA, one strand shown. Put shortly:
as §1
Consider ACGCGT, for which the binding signal was 1.01 fold enrichment (6-mer frequency, TF over GST control).

With CAGTAT, the binding signal is 1.02 fold enrichment (6-mer frequency, TF over GST control).

AAAGTC: the binding signal was 1.03 fold enrichment (6-mer frequency, TF over GST control).

Regarding ATAACG, the binding signal is 1.05 fold enrichment (6-mer frequency, TF over GST control).

For the sequence CCACCA, the binding signal was 1.05 fold enrichment (6-mer frequency, TF over GST control).

A further test addresses T4, SPDEF (Homo sapiens, UniProt O95238 1-335).
T4 sequence: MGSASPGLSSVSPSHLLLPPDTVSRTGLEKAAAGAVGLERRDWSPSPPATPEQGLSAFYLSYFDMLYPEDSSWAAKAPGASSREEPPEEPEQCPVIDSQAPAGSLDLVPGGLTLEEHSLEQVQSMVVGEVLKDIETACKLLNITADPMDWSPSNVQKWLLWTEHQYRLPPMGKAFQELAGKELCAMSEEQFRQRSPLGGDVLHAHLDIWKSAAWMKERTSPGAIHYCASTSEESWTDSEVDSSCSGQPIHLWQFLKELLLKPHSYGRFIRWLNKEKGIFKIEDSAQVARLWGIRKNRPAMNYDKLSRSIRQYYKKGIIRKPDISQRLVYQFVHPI
The test is described as above. The settings on record: protein: recombinant; tags: N-terminal GST; dsDNA, one strand shown. A digest of the protocol: as §1
In the case of GATCCG, the binding signal is 1.65 fold enrichment (6-mer frequency, TF over GST control).

In the case of CGGTCC, the binding signal is 1.04 fold enrichment (6-mer frequency, TF over GST control).

Consider GTGTTG, for which the binding signal is 1.01 fold enrichment (6-mer frequency, TF over GST control).

Regarding GCATAT, the binding signal was 1.01 fold enrichment (6-mer frequency, TF over GST control).

As to CCACCA, the binding signal is 1.01 fold enrichment (6-mer frequency, TF over GST control).

As to TGTTAG, the binding signal is 1.03 fold enrichment (6-mer frequency, TF over GST control).

Turning to AGGTAA, the binding signal is 1 fold enrichment (6-mer frequency, TF over GST control).

As to GATACC, the binding signal is 1.04 fold enrichment (6-mer frequency, TF over GST control).

The target in the next test is T5, ETV7 (Homo sapiens, UniProt Q9Y603 1-341).
T5 sequence: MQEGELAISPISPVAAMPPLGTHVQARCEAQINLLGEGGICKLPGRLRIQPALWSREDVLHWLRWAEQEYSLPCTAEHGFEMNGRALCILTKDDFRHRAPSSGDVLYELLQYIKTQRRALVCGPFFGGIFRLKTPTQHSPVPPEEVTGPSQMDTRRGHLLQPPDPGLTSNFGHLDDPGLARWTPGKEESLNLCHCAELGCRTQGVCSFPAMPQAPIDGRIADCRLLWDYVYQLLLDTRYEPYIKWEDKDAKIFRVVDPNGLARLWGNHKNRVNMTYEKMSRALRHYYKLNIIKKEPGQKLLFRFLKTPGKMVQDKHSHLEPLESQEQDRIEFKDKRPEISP
The description is as above. The settings on record: protein: recombinant; tags: N-terminal GST; dsDNA, one strand shown. Put shortly:
as §1
ACACAG: the binding signal was 1.13 fold enrichment (6-mer frequency, TF over GST control).

Regarding GGCTGC, the binding signal was 1.14 fold enrichment (6-mer frequency, TF over GST control).

For CAAGCC, the binding signal is 1.02 fold enrichment (6-mer frequency, TF over GST control).

As to GGCCTG, the binding signal was 1.03 fold enrichment (6-mer frequency, TF over GST control).

Take AAAGTC: the binding signal was 1.05 fold enrichment (6-mer frequency, TF over GST control).

For the sequence TCTGAG, the binding signal was 1.05 fold enrichment (6-mer frequency, TF over GST control).

AGATGT: the binding signal is 1.04 fold enrichment (6-mer frequency, TF over GST control).

For the sequence GCATAT, the binding signal is 1.08 fold enrichment (6-mer frequency, TF over GST control).

Turning to GTTGCC, the binding signal was 1.04 fold enrichment (6-mer frequency, TF over GST control).

For the sequence GTCATT, the binding signal was 1.01 fold enrichment (6-mer frequency, TF over GST control).

A further test has as its target T6, ETV3 (Homo sapiens, UniProt P41162-2 1-143).
T6 sequence: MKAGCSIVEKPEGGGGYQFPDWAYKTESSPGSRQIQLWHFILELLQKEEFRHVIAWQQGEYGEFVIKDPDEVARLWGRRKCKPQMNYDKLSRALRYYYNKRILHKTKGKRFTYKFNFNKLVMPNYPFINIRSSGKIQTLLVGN
The description is as above. As to conditions: protein: recombinant; tags: N-terminal GST; dsDNA, one strand shown. Put shortly: as §1
For CAACGG, the binding signal was 1.01 fold enrichment (6-mer frequency, TF over GST control).

TCAGTA: the binding signal was 1.03 fold enrichment (6-mer frequency, TF over GST control).

On to CAAGCC, for which the binding signal was 1.02 fold enrichment (6-mer frequency, TF over GST control).

Consider ATAACG, for which the binding signal is 1.05 fold enrichment (6-mer frequency, TF over GST control).

On to GTAGCG, for which the binding signal is 1.01 fold enrichment (6-mer frequency, TF over GST control).
